# From PubChem BioAssay (Tox21)
# Inconclusive results are not listed. Where a call stands in place of a potency, no number is given. Calls of active or inactive are those of the source. Calls follow the shape of the dose curve; as a rule, active = well fitted cell-killing curve with a large enough effect in the repeat runs; inconclusive = weak or mixed curves, or effect the other way; inactive = flat fitted curve, though single readings scatter.
# Experiment: cAMP Responsive Elements (CRE) small molecule agonists, cell-based qHTS assay: qHTS cell viability counter screen (AID 2060914);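 also: viability read after 3 h of compound exposure; nearly all actives have a fitted effect of over 50% in size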
# Conditions: CRE-bla HEK293T viability, CellTiter-Glo luminescence, 5 h; series mostly up to 92.4 µM
# Summary of the method: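 CRE-bla HEK 293T cells, plated 18 h at 37 °C, were exposed to compounds for 3 h at 37 °C/5% CO2. Viability was then measured in the same wells by CellTiter-Glo luminescence after 30 min at room temperature.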
Compound,Potency,"activity change, negative = cytotoxicity"
C[C@@H]1C[C@H]2[C@@H]3CCC4=CC(=O)C=C[C@]4(C)[C@@]3(F)[C@@H](O)C[C@]2(C)[C@@]1(O)C(=O)CO,inactive,–
O=C(Nc1ccc([N+](=O)[O-])cc1)Nc1ccc([N+](=O)[O-])cc1 (tested in a mixture with another compound),inactive,–
CC(CSC(=O)c1ccccc1)C(=O)N1C[C@@H](Sc2ccccc2)C[C@H]1C(=O)O (stereo not given in full),–,-0.289% [at 18.9 µM] (inactive)
c1ccc2c(c1)CCCC2C1=NCCN1 (stereo not given),inactive,–
CC(=O)N1C[C@H](O)C[C@H]1C(=O)O,inactive,–
CCCCCCCCCCCCCCCCCC(=O)OCC(CC)CCCC (stereo not given),inactive,–
CCOC(=O)COc1ccc2c(c1)CC(NCC(O)c1cccc(Cl)c1)CC2 (stereo not given),inactive,–
COc1ccc(CCC(=O)c2c(O)cc(O[C@@H]3O[C@H](CO)[C@@H](O)[C@H](O)[C@H]3O[C@@H]3O[C@@H](C)[C@H](O)[C@@H](O)[C@H]3O)cc2O)cc1O,inactive,–
O=C1CCCCCCCCCCCCCC1,inactive,–
CC/C(=C(\c1ccccc1)c1ccc(OCCN(C)C)cc1)c1ccccc1,inactive,–
Cc1cc2c(s1)Nc1ccccc1N=C2N1CCN(C)CC1,inactive,–
CC(C)COCC(CN(Cc1ccccc1)c1ccccc1)N1CCCC1 (stereo not given),inactive,–
CCOc1ccc(NC(=O)CC(C)=O)cc1,inactive,–
CCC(CC)CO,inactive,–
CC(C)OC(=O)c1cc2c(OCC(O)CNC(C)(C)C)cccc2[nH]1 (stereo not given),inactive,–
CC(=O)OCc1ccccc1,inactive,–
C[C@H](CCC(=O)O)[C@H]1CC[C@H]2[C@@H]3CC[C@@H]4C[C@H](O)CC[C@]4(C)[C@H]3CC[C@]12C,inactive,–
CC1=C(C=O)C(C)(C)CCC1,inactive,–
C=CC(O)CCCCC (stereo not given),inactive,–
CC(=O)O[Si](C)(OC(C)=O)OC(C)=O,inactive,–

Compound,Potency,"activity change, negative = cytotoxicity"
COc1cc2c(Nc3ccc(Br)cc3F)ncnc2cc1OCC1CCN(C)CC1,inactive,–
CC1C(C)(C)C2=C(C(=O)CCC2)C1(C)C (stereo not given),inactive,–
C[C@@H]1[C@H](O)[C@@H](C)/C=C/C=C\C=C\C=C\C=C\C=C\C=C\[C@H](O[C@@H]2O[C@H](C)[C@@H](O)[C@H](N)[C@@H]2O)C[C@@H]2O[C@](O)(C[C@@H](O)C[C@@H](O)[C@H](O)CC[C@@H](O)C[C@@H](O)CC(=O)O[C@H]1C)C[C@H](O)[C@H]2C(=O)O (stereo in doubt),inactive,–
OCCN(CCO)c1cccc(Cl)c1,inactive,–
CCCCCc1ccc(N)cc1,inactive,–
Clc1ccc(Cl)c(Cl)c1Cl,inactive,–
CSCC[C@H](NC(=O)[C@H](Cc1c[nH]c2ccccc12)NC(=O)CCNC(=O)OC(C)(C)C)C(=O)N[C@@H](CC(=O)O)C(=O)N[C@@H](Cc1ccccc1)C(N)=O,inactive,–
CC(O)C(C)O (stereo not given),inactive,–
O=S(=O)(O)c1ccc(O)cc1,inactive,–
O=C(O)C1=NN(c2ccc(S(=O)(=O)O)cc2)C(=O)C1,inactive,–
CC(=O)c1c(C)c([N+](=O)[O-])c(C(C)(C)C)c([N+](=O)[O-])c1C,inactive,–
OCc1ccccc1O,inactive,–
COC(=O)Nc1nc2ccc(C(=O)C3CC3)cc2[nH]1,inactive,–
CCNC(=O)/C=C/c1cccc(Br)c1,inactive,–
CC1=CC(C)C(C=O)C(C)C1 (stereo not given),inactive,–
COCc1c(C(C)C)nc(C(C)C)c(/C=C/[C@@H](O)C[C@@H](O)CC(=O)O)c1-c1ccc(F)cc1,inactive,–
NC(=O)c1ccccc1N,inactive,–
O=C1c2ccccc2S(=O)(=O)N1CCCCN1CCN(c2ncccn2)CC1,inactive,–
COC(=O)CC(C(C)=O)C(=O)OC (stereo not given),inactive,–
C=CN1CCCCCC1=O,inactive,–
